The target in assay [1] is Sphingosine kinase 1 (Homo sapiens) (UniProt Q9NYA1). The settings on record: at 1 µM.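 Note: mean SPHK1 inhibition value reported from the GSK PKIS kinase panel screen.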
Assay [2] concerns the target T1, Sphingosine kinase 2 (Homo sapiens) (UniProt Q9NRA0).
T1 sequence (whole entry): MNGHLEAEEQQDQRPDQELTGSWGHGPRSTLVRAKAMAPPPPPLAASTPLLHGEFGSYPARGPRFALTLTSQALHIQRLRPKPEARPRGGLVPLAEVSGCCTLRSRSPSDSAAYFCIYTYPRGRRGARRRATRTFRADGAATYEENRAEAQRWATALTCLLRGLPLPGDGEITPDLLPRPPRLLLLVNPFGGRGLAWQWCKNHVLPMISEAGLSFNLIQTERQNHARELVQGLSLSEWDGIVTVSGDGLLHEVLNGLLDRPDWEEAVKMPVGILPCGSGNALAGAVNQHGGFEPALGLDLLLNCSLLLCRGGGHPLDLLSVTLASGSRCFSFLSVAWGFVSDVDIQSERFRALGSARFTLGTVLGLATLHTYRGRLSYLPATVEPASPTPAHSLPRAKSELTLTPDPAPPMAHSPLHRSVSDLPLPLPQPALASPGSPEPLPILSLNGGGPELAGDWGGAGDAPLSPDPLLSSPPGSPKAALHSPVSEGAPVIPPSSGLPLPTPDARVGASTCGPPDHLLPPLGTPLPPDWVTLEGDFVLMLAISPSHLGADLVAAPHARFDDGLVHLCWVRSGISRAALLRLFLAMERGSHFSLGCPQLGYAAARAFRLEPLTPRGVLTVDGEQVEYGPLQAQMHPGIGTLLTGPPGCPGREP
The settings on record: at 0.1 µM.

The target in assay [3] is T1, Sphingosine kinase 2 (Homo sapiens). Particulars: at 1 µM.
Assay [4] has as its target Casein kinase II subunit alpha (Homo sapiens) (UniProt P68400). Particulars: at 0.1 µM.
For assay [5] the target is unchanged. The settings on record: at 1 µM.
In assay [6] the target is T2, Inhibitor of nuclear factor kappa-B kinase subunit alpha (Homo sapiens) (UniProt O15111).
T2 sequence (whole entry): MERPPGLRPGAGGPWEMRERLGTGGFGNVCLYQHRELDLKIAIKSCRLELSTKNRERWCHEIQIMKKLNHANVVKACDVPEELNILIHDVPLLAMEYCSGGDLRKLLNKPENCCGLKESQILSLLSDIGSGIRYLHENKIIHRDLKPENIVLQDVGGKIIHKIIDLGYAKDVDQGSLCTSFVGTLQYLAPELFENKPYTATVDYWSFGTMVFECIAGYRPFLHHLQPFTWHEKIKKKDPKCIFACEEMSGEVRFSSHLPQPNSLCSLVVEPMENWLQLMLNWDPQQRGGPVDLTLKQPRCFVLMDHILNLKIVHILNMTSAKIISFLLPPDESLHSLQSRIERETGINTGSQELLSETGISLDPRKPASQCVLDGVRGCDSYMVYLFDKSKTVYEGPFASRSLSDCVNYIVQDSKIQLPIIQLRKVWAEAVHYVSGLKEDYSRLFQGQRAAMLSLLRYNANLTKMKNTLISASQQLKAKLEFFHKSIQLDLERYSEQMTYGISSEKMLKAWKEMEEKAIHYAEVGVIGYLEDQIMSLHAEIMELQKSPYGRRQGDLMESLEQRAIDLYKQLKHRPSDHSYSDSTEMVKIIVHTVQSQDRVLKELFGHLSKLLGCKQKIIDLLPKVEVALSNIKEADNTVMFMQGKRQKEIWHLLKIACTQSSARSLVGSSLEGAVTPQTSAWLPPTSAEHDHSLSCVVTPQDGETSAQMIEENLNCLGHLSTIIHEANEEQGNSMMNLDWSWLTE
The settings on record: at 0.1 µM.

The target of assay [7] is T2, Inhibitor of nuclear factor kappa-B kinase subunit alpha (Homo sapiens). Particulars: at 1 µM.
Assay [8] addresses T3, Inhibitor of nuclear factor kappa-B kinase subunit beta (Homo sapiens) (UniProt O14920).
T3 sequence (whole entry): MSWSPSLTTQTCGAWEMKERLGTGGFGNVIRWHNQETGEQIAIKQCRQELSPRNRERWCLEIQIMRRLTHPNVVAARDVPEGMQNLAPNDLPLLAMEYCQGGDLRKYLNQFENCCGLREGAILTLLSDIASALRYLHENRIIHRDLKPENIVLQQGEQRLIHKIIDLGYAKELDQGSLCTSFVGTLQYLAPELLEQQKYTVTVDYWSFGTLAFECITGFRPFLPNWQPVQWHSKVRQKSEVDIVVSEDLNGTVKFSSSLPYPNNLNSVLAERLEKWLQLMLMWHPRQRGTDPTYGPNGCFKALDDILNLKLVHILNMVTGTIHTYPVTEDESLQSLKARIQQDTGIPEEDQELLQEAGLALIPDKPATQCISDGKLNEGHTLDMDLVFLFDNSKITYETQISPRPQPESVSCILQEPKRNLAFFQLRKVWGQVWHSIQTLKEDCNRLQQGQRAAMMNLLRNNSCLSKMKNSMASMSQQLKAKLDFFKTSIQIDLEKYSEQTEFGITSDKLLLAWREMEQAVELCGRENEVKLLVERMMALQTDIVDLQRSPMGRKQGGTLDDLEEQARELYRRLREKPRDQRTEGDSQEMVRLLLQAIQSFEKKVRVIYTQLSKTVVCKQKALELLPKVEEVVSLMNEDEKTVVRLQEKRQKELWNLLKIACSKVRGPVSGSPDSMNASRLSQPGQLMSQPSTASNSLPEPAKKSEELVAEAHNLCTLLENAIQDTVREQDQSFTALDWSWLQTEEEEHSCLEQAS
The settings on record: at 0.1 µM.

Assay [9] has as its target T3, Inhibitor of nuclear factor kappa-B kinase subunit beta (Homo sapiens). Particulars: at 1 µM.
In assay [10] the target is T4, Inhibitor of nuclear factor kappa-B kinase subunit epsilon (Homo sapiens) (UniProt Q14164).
T4 sequence (whole entry): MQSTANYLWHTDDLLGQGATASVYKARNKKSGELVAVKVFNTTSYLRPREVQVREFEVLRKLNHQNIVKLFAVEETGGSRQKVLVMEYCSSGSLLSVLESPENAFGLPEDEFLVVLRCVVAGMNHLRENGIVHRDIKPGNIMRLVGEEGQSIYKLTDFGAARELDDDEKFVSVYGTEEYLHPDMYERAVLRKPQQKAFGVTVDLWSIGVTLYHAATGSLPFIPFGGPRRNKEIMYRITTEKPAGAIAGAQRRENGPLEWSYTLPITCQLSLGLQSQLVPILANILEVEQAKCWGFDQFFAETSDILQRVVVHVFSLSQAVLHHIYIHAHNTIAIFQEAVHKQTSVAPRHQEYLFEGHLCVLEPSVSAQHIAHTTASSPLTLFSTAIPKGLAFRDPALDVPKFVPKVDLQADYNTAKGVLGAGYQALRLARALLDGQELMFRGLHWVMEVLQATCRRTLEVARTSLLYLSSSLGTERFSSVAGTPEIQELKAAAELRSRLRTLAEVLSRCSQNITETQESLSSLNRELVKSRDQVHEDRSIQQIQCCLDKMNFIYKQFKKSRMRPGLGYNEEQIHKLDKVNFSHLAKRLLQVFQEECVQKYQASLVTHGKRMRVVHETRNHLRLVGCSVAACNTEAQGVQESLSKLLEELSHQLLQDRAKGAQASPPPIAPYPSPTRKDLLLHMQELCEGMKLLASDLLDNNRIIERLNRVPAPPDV
The settings on record: at 0.1 µM.

In assay [11] the target is T4, Inhibitor of nuclear factor kappa-B kinase subunit epsilon (Homo sapiens). Particulars: at 1 µM.
The target in assay [12] is T5, Serine/threonine-protein kinase Nek1 (Homo sapiens) (UniProt Q96PY6).
T5 sequence (whole entry): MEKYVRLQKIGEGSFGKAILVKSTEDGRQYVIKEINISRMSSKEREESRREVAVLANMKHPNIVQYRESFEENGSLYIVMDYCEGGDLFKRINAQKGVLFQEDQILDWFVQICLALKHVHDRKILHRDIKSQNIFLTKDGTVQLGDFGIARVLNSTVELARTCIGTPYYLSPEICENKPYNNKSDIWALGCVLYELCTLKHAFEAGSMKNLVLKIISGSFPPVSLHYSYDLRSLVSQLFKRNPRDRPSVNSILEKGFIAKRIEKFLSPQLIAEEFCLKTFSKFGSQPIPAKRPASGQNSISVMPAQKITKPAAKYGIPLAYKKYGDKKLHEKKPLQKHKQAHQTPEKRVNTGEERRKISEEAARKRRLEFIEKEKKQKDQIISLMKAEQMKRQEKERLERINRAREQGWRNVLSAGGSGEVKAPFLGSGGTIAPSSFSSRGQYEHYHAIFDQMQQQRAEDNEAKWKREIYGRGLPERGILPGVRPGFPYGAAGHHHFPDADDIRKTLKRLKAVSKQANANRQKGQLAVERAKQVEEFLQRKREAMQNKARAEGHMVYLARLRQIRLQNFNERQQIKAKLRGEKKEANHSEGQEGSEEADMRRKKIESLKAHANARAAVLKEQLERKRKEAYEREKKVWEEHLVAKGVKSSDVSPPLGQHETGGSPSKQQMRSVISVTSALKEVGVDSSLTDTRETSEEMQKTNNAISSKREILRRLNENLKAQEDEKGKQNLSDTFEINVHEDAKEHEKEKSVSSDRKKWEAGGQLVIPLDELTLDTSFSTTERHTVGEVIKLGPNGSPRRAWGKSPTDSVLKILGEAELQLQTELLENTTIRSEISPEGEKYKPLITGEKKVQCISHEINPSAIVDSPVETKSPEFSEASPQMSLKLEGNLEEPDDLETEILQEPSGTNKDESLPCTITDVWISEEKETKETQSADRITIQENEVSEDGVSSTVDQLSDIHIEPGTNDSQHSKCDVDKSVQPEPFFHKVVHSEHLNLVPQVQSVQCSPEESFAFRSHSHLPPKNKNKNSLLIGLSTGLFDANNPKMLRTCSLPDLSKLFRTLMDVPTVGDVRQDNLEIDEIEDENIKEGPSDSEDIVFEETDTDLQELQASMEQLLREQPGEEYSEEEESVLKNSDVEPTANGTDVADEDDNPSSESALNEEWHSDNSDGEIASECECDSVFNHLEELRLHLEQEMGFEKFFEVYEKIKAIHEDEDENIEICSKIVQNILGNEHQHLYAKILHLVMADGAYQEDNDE
Particulars: at 0.1 µM.

Assay [13] concerns the target T5, Serine/threonine-protein kinase Nek1 (Homo sapiens). Particulars: at 1 µM.
Assay [14] concerns the target T6, Serine/threonine-protein kinase Nek2 (Homo sapiens) (UniProt P51955).
T6 sequence (whole entry): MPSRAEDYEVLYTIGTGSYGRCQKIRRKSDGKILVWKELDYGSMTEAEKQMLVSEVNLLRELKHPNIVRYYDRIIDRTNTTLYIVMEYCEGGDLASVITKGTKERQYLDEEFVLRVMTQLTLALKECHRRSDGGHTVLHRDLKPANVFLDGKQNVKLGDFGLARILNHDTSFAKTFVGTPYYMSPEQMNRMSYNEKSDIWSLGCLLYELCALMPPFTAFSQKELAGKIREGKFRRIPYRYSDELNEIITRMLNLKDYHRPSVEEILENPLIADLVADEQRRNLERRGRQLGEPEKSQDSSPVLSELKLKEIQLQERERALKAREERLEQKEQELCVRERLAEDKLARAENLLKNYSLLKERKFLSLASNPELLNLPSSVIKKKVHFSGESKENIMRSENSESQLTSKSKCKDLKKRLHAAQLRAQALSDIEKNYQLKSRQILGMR
The settings on record: at 0.1 µM.

In assay [15] the target is T6, Serine/threonine-protein kinase Nek2 (Homo sapiens). Particulars: at 1 µM.
Assay [16] deals with Serine/threonine-protein kinase Nek6 (Homo sapiens) (UniProt Q9HC98). Particulars: at 0.1 µM.
Chain of Serine/threonine-protein kinase Nek6 (Homo sapiens) (Q9HC98 whole entry): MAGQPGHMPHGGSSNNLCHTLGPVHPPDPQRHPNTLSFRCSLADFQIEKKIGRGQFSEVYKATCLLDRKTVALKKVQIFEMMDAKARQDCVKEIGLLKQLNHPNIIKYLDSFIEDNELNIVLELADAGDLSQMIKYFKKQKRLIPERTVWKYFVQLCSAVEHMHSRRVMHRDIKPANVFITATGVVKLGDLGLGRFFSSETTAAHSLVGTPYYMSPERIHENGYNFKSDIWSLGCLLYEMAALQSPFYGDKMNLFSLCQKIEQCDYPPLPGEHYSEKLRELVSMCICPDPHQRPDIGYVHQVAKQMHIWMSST
Assay [17] shares this target. Particulars: at 1 µM.
Assay [18] has as its target Serine/threonine-protein kinase Nek7 (Homo sapiens) (UniProt Q8TDX7). The settings on record: at 0.1 µM.
Assay [19] has the same target. The settings on record: at 1 µM.
Assay [20] addresses T7, Serine/threonine-protein kinase Nek9 (Homo sapiens) (UniProt Q8TD19).
T7 sequence (whole entry): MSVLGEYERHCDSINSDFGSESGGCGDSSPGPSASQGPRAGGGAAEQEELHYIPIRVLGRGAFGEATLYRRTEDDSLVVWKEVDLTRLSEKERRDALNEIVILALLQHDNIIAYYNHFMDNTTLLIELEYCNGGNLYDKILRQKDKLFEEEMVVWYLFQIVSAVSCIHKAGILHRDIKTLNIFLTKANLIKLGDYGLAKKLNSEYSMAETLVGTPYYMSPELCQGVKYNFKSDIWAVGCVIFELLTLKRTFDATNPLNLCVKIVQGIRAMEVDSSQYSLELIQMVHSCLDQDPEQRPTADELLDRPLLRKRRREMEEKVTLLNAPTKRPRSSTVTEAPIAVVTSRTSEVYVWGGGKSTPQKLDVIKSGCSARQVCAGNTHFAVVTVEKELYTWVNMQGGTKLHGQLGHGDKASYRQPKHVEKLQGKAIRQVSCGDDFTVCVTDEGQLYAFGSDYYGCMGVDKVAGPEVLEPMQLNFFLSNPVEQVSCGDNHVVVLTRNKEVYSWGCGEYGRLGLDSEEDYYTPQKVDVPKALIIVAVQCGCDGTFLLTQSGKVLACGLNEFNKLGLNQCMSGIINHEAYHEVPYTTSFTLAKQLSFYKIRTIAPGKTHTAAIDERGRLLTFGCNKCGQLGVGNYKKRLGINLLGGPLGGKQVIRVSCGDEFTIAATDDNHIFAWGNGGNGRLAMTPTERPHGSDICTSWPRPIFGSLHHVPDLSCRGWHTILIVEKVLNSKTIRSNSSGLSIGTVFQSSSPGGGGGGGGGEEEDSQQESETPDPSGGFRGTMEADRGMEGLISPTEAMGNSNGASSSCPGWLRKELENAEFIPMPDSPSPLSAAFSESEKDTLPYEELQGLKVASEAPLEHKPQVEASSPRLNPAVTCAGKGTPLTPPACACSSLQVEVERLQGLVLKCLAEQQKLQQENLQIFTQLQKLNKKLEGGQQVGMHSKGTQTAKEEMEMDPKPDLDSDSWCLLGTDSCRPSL
The settings on record: at 0.1 µM.

Chain of Casein kinase II subunit alpha (Homo sapiens) (P68400 whole entry, looked up): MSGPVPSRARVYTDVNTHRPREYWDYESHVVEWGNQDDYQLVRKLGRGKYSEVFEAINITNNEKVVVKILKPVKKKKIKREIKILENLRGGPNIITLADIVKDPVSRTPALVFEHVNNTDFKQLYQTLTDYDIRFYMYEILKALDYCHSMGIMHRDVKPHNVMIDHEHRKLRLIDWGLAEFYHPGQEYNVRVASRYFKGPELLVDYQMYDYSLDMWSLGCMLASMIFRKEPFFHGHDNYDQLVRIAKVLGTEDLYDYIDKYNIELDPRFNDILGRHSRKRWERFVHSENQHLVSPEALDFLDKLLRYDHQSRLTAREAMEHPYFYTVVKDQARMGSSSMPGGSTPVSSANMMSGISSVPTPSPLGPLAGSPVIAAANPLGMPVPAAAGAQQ
Chain of Serine/threonine-protein kinase Nek7 (Homo sapiens) (Q8TDX7 whole entry, looked up): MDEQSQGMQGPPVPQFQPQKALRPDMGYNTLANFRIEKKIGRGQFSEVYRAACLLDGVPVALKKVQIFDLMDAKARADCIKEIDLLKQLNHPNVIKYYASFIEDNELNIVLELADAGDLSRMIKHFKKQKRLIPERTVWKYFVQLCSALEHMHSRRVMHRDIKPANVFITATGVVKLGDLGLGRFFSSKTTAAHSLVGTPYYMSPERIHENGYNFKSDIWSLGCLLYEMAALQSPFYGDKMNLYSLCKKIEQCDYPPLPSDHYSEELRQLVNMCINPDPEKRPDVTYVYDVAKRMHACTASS
Chain of Sphingosine kinase 1 (Homo sapiens) (Q9NYA1 whole entry): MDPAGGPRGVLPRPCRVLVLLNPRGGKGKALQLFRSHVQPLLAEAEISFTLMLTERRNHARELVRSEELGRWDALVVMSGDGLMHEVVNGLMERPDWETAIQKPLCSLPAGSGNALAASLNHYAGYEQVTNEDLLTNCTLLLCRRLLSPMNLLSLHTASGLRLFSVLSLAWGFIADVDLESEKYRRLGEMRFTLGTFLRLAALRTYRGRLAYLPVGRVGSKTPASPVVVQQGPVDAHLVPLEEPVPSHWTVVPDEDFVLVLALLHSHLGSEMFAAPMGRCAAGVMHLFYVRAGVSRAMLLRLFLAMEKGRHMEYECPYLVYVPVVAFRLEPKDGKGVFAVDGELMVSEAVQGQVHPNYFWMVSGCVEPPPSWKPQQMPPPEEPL

As usually defined, the inhibition is the drop in the measured response relative to a control, in per cent. For the compound `NC(=O)c1ccc2c(-c3ccnc(NCCCO)n3)c(-c3ccc(F)cc3)nn2c1`, the inhibition in [1] was -1.09%; in assay [2] it was 0.78%; in [3] it was -0.19%; in [4], 3.49%; in [5], 3.53%; in [6], 8.35%. Further, the inhibition in [7] worked out at 4.86%; in assay [8] it was 7.11%; in assay [9] it was 2.1%; in assay [10], 4.91%; in assay [11] it was 3.59%; in [12], 2.6%. The inhibition in assay [13] is 3.93%; in [14], 5.07%; in [15], 6.59%; in assay [16], 1.23%; in [17] it was -0.99%; in [18], 6.38%. Moreover, the inhibition in assay [19] amounted to 4.14%; in assay [20], 5.71%.

These data come from ChEMBL document CHEMBL1961873, “Compounds: GSK PKIS; Assays: Nanosyn kinase panel” (2012).
